Activity calls are given as the source filed them.

Here are results for five molecules from PubChem BioAssay.

Assay [1] is described as follows: small molecules captured by biotinylated probe aFSTL3 – biochemical, small-molecule microarray, fluorescence 635/667, stem cell growth factor project, primary screen (AID 1064).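 Also: measures binding of the biotinylated anti-FSTL3 antibody to printed compounds.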 Conditions: higher = more signal.
Assay [2] is described as follows: binders from COS7 lysate, DM2A8 probe, primary screen, torsin A project, cell lysate, small-molecule microarray, fluorescence 635/667 (AID 1065). Conditions: higher = more signal, COS7 lysate expressing mutant human TOR1A.
The nature of assay [3]: small molecules captured by biotinylated probe aFGF2 – biochemical, small-molecule microarray, fluorescence 635/667, stem cell growth factor project, primary screen (AID 1067).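 Also: measures binding of biotinylated aFGF2 protein to printed compounds on slides; z-score merges feature fluorescence and signal-to-noise across triplicate slides.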 Conditions: higher = more signal.
A short description of assay [4]: small molecules captured by biotinylated probe aFGF10 – biochemical, small-molecule microarray, fluorescence 635/667, stem cell growth factor project, primary screen (AID 1071).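 Also: score merges 667 nm spot intensity and signal to noise from triplicate slides.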 Particulars: higher = more signal.
The target of assay [5] is Neurogenic locus notch homolog protein 2 (Homo sapiens) (UniProt Q04721). Kind of assay: small molecules binding Notch2 protein – biochemical, small-molecule microarray, 635 nm fluorescence, stem cell growth factors, primary screen (AID 1073). Particulars: higher = more signal.
For assay [6], the target named is Pro-neuregulin-1, membrane-bound isoform (Homo sapiens) (UniProt Q02297). Description: small molecules binding neuregulin-1 protein – biochemical, small-molecule microarray, fluorescence 635/667, psychiatric disease protein project, primary screen (AID 1075).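 Also: score combines 667 nm spot fluorescence with signal to noise.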 Particulars: NRG1 binding, 635 nm fluorescence, higher = more signal.
Chain of Pro-neuregulin-1, membrane-bound isoform (Homo sapiens) (Q02297 whole entry, looked up, the tested form may be a part, canonical isoform): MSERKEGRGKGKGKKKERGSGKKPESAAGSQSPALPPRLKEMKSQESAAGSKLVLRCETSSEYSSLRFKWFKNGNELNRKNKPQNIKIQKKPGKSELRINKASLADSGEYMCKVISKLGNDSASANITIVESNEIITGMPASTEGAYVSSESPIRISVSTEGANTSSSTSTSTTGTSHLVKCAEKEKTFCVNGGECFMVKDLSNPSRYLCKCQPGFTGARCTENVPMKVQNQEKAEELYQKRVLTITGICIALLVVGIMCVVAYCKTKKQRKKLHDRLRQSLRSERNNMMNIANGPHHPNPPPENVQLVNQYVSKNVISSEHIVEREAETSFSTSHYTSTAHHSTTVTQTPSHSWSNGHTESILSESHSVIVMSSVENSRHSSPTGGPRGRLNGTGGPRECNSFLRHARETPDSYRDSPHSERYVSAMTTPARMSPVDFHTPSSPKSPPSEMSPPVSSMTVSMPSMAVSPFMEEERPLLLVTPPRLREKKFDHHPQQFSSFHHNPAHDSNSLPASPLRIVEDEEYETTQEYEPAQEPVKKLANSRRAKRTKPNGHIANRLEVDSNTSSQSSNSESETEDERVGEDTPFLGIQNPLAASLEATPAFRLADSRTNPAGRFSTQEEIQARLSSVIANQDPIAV
Assay [7] relates to Neuregulin-1 EGF-like domain. Description: small molecules binding NRG1 EGF domain – biochemical, small-molecule microarray, 635 nm fluorescence, primary screen (AID 1081).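 Also: binding of the protein to compounds printed on small-molecule microarray slides.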 Particulars: higher = more signal.
The nature of assay [8]: FRG1 expression reporter modulators in myotubes – cell-based, C2C12 myotubes, firefly/Renilla luciferase, luminescence, FRG1 inhibition for FSHD, primary screen (AID 1084). Conditions: FRG1 promoter luciferase, higher = more signal, called active from +8 up or from −8 down.
The nature of assay [9]: small molecules captured by biotinylated probe aFST – biochemical, small-molecule microarray, fluorescence 635/667, stem cell growth factor project, primary screen (AID 1086).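 Also: score merges 667 nm fluorescence with signal-to-noise of each printed compound spot.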 Particulars: higher = more signal.
A short description of assay [10]: binders of probe aHhip on microarray, primary screen, stem cell growth factor project, biochemical, small-molecule microarray, fluorescence 635/667 (AID 1087).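 Also: score merges spot fluorescence at 667nm with spot signal to noise ratio.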 Conditions: higher = more signal.
Assay [11] relates to PRMT1 (protein arginine N-methyltransferase 1). Description: small molecules binding arginine methyltransferase PRMT1 – biochemical, small-molecule microarray, 635 nm fluorescence, primary screen (AID 1088).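 Also: binding of Prmt1 protein to compounds spotted on small-molecule microarray slides.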 Particulars: higher = more signal.
Assay [12] in a line: growth effects on S. cerevisiae YJM789 – YJM789 clinical isolate, OD600, 24 h, basal, primary screen (AID 1089).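 Also: growth of clinical yeast isolate S. cerevisiae YJM 789 seeded 1000 cells per well; test concentration not given here.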 Particulars: higher = more signal, called active from +8 up or from −8 down.
Assay [13] can be described thus: S. pombe growth modifiers, basal conditions – strain 972, OD600, 24 h, no modulator, primary screen (AID 1090).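 Also: basal condition with compound alone and no growth modifier present; test concentration not given here.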 Particulars: S. pombe 972 growth, higher = more signal, called active from +8 up or from −8 down.
Assay [14] is described as follows: budding yeast growth modifiers under rapamycin – strain BY4716, OD600, 96 h, primary screen (AID 1091). Also: test concentration not given here. Conditions: S. cerevisiae BY4716 + rapamycin, higher = more signal, called active from +8 up or from −8 down.
The target in assay [15] is Torsin-1A-interacting protein 2 (Homo sapiens) (UniProt Q8NFQ8). Kind of assay: small molecules binding lysate-expressed LULL1 – cell lysate, human LULL1 lysate, 635/667 nm fluorescence, primary screen (AID 1092).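 Also: score merges per-feature 667 nm fluorescence with signal-to-noise.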 Particulars: small-molecule microarray, hLULL1 lysate binding, 635 nm fluorescence; higher = more signal.
Chain of Torsin-1A-interacting protein 2 (Homo sapiens) (Q8NFQ8 whole entry, looked up): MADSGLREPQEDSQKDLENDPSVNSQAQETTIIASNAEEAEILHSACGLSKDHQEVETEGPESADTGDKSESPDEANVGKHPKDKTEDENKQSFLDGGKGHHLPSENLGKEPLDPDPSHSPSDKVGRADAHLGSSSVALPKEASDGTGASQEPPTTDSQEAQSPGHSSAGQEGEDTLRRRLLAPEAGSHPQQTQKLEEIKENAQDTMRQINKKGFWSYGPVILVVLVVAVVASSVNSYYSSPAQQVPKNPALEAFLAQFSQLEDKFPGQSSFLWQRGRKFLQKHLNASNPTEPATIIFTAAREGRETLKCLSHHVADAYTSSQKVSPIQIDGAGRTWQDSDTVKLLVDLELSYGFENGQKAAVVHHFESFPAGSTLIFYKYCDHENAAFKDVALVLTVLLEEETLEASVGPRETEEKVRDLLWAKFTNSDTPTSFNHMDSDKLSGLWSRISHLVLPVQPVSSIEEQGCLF
The nature of assay [16]: optical density change of DRC41 E. coli – strain DRC41, OD650, 24 h, E. coli filamentation project, primary screen (AID 1093).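 Also: MC1000 strain lacking acrAB efflux and sulA so SOS filamentation is blocked; test concentration not given here.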 Particulars: E. coli DRC41 growth, higher = more signal, called active from +8 up or from −8 down.
Assay [17] is described as follows: probe aLefty2 binding to arrayed compounds – biochemical, biotinylated probe, 635/667 nm fluorescence, primary screen (AID 1094).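 Also: score merges spot fluorescence near 667 nm with spot signal-to-noise ratio.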 Conditions: small-molecule microarray, higher = more signal.
The test system of assay [18] is Noggin (protein binding on small-molecule microarray). Kind of assay: small molecules binding Noggin protein – biochemical, 635/667 nm fluorescence, primary screen (AID 1095).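 Also: score merges 667 nm feature fluorescence with signal to noise over triplicate slides.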 Conditions: 635 nm fluorescence, higher = more signal.
The target in assay [19] is Neurogenic locus notch homolog protein 3 (Homo sapiens) (UniProt Q9UM47). Description: small molecules binding NOTCH3 protein – biochemical, 635/667 nm fluorescence, primary screen (AID 1096). Conditions: small-molecule microarray, 635 nm fluorescence, higher = more signal.
Chain of Neurogenic locus notch homolog protein 3 (Homo sapiens) (Q9UM47 whole entry, looked up): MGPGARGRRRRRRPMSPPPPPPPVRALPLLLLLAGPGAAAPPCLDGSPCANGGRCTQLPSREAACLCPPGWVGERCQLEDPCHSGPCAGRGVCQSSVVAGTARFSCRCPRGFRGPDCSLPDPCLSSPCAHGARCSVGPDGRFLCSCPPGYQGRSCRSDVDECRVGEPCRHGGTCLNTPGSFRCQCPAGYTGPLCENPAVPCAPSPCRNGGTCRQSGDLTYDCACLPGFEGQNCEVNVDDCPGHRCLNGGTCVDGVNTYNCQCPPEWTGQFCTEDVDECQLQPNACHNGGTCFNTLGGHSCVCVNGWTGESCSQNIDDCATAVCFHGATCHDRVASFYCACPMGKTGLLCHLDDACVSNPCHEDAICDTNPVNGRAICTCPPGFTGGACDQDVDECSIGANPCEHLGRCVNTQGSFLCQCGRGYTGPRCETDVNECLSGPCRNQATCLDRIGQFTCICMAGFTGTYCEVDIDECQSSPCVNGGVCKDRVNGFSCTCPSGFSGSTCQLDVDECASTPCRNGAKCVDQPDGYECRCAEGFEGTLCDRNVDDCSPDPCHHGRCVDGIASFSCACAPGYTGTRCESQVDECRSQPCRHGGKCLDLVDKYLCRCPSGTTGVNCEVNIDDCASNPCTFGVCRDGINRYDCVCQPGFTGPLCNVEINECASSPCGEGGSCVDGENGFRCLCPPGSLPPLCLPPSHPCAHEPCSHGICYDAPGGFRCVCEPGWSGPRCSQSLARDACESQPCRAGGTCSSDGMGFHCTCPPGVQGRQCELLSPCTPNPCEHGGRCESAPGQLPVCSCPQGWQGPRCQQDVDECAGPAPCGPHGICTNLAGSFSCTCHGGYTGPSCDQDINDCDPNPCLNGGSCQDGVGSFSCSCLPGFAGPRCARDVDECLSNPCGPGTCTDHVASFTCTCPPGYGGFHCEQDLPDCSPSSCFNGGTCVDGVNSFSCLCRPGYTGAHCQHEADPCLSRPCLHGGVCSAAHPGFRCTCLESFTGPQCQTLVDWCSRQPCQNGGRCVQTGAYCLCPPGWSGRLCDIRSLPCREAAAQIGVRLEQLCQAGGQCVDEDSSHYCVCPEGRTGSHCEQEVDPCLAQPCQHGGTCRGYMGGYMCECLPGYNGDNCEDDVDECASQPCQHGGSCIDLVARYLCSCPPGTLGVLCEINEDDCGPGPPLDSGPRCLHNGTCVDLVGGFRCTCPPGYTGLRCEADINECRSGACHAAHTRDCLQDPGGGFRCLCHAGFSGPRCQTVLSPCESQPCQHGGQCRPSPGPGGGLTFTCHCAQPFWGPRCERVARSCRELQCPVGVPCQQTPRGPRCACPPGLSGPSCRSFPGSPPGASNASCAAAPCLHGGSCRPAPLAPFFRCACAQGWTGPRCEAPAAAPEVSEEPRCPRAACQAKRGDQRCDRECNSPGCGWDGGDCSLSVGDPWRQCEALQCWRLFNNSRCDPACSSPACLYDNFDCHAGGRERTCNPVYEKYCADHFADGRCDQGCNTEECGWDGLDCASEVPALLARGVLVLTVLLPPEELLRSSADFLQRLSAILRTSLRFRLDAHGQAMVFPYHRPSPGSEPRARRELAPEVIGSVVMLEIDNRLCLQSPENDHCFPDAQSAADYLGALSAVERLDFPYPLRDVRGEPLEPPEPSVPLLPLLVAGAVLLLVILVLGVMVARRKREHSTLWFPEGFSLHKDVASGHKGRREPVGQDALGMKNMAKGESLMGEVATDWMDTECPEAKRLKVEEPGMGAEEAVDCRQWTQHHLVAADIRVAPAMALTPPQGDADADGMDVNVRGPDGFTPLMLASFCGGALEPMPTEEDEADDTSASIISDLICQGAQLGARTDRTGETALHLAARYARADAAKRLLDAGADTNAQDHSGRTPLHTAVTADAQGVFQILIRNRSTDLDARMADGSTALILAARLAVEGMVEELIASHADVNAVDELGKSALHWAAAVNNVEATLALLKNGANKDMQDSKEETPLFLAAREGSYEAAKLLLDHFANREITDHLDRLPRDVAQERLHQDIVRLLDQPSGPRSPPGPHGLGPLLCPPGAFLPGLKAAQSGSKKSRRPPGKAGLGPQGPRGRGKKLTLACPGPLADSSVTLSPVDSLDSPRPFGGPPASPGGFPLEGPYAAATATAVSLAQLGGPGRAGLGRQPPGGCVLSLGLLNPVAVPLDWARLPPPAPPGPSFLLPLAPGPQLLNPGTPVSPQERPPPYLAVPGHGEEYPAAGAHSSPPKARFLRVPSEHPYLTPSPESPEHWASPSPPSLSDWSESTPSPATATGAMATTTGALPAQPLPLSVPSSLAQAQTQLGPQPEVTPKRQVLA
Assay [20] can be described thus: probe aEGFR binding to arrayed compounds – biochemical, biotinylated probe, 635/667 nm fluorescence, primary screen (AID 1097).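 Also: probe is a biotinylated anti-EGFR antibody binding compounds printed on slides; score combines fluorescence near 667 nm and signal to noise of each spot.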 Conditions: small-molecule microarray, higher = more signal.

Turning to `C=C(COC)/C(=C/C[C@@H](OC(C)=O)c1ccc(OCCO)cc1)c1cc(C(=O)OC)ccc1OC`, the composite z-score is -0.524 in [1]; 0.118 in assay [2]; -0.0316 in [3]; 0.872 in [4]; 0.62 in assay [5]; 0.67 in [6]. The composite z-score in assay [7] was 0.705; in assay [9], 0.627; in assay [10] it was 0.107; in assay [11] it was 1.54; in [15], 2.16; in assay [17] it was -0.027. Further, the composite z-score in assay [18] was 1.35; in assay [19], 1.12; in assay [20], -0.0728. For the same molecule, the z-score in assay [8] is 0.296 (inactive); in [12] it was 0.0937 (inactive); in [13], -0.51 (inactive); in [14], -0.645 (inactive); in assay [16], -0.018 (inactive).
For `O=C1OCCC/C=C\[C@H]2OC34C=CCN(Cn5nnc6ccccc65)C(=O)[C@H]3N(CCO)C(=O)[C@@H]4C12` (stereo not given in full), the composite z-score in assay [1] was -0.335; in [2], -1.46; in assay [3] it was -0.206; in assay [4], 0.0278; in assay [5], -0.918; in assay [6], 1.21. Besides, the composite z-score in assay [7] was 1.16; in assay [9], -0.486; in [10] it was 0.382; in assay [11] it was -0.614; in assay [15], 1.41; in assay [17], 0.478. For the same molecule, the composite z-score in assay [18] is -0.708; in assay [19], -0.571; in [20], -0.0015. In addition, the z-score in [8] was 0.356 (inactive); in assay [12], 0.744 (inactive); in [13], -0.0999 (inactive); in assay [14], -0.277 (inactive); in assay [16] it was 2.83 (inactive).
With `CN1C(=O)[C@]2(Cc3ccccc3)N=C(c3ccc(OCCCO)cc3)O[C@@H]2c2ccccc21`, the composite z-score in assay [1] is 0.547; in assay [2], 0.758; in assay [3], -0.0333; in assay [4], 0.802; in assay [5], 0.826; in assay [6], 1.36. Further, the composite z-score in assay [7] is 1.35; in [9], 0.265; in assay [10], 0.12; in [11], 1.55; in assay [15] it was 3.14; in assay [17], -0.0354. The composite z-score in [18] stood at 1.34; in assay [19], 0.845; in [20] it was 0.0492. In addition, the z-score is -0.113 (inactive) in assay [8]; -0.112 (inactive) in assay [12]; -3.36 (inactive) in [13]; 2.26 (inactive) in assay [14]; -0.538 (inactive) in assay [16].
Consider `C=C[C@H](COC(C)=O)N(C(=O)OC(C)(C)C)S(=O)(=O)c1ccc(Br)cc1`, for which the composite z-score in assay [1] is 0.726; in [2], 0.303; in assay [3] it was 0.278; in assay [4], 0.348; in assay [5], 1.33; in assay [6] it was -0.243. In addition, the composite z-score is 0.652 in assay [7]; 1.23 in assay [9]; 0.32 in assay [10]; 0.616 in assay [11]; 0.597 in assay [15]; 0.518 in [17]. In addition, the composite z-score in assay [18] was 1.09; in [19], 0.0585; in assay [20] it was 0.545. In addition, the z-score in assay [8] is -1.89 (inactive); in [12], 0.0834 (inactive); in assay [13], -1.25 (inactive); in assay [14], 0.239 (inactive); in assay [16], 1.47 (inactive).
Consider `O=C1C2C=CC(C(O)C(c3ccccc3)c3ccccc3)N(n3cnnc3)C2C(=O)N1Cc1ccccc1` (stereo not given), for which the composite z-score was -0.148 in assay [1]; 0.488 in assay [2]; 0.129 in assay [3]; 0.784 in assay [4]; 0.492 in assay [5]; 0.429 in [6]. For the same molecule, the composite z-score was 1.19 in assay [7]; 0.578 in assay [9]; 0.446 in assay [10]; 1.44 in assay [11]; 3.25 in assay [15]; -0.109 in assay [17]. Moreover, the composite z-score was 0.531 in assay [18], 1.1 in [19] and -0.167 in assay [20]. Moreover, the z-score in assay [8] is 0.266 (inactive); in [12] it was -0.743 (inactive); in [13], -0.615 (inactive); in [14], -0.771 (inactive); in assay [16], -1.21 (inactive).
